Test results taken from PMC11006913.

Columns and labels:
Assay in all cases: PBM; 200 nM protein, PBS
Conditions in all cases: dsDNA, one strand shown
HESX1 [1] = molecular target: HESX1 (Homo sapiens, UniProt Q9UBX0 95-180, R165K)
SHOX [2] = molecular target: SHOX (Homo sapiens, UniProt O15266 103-189)
ALX4 = ALX4 (Homo sapiens, UniProt Q9H161 200-286, Q225E)
HESX1 [3] = molecular target: HESX1 (Homo sapiens, UniProt Q9UBX0 95-180)
MSX2 = MSX2 (Homo sapiens, UniProt P35548 130-214, R199I)
ALX1 [4] = molecular target: ALX1 (Homo sapiens, UniProt Q15699 118-204, L144V)
ALX3 [5] = molecular target: ALX3 (Homo sapiens, UniProt O95076 139-225, N203Q)
SHOX [6] = molecular target: SHOX (Homo sapiens, UniProt O15266 103-189, R173C)
ALX1 [7] = molecular target: ALX1 (Homo sapiens, UniProt Q15699 118-204, L144R)
ALX3 [8] = molecular target: ALX3 (Homo sapiens, UniProt O95076 139-225)
PROP1 [9] = molecular target: PROP1 (Homo sapiens, UniProt O75360 56-141)
HESX1 [10] = molecular target: HESX1 (Homo sapiens, UniProt Q9UBX0 95-180, R109Q)
PROP1 [11] = molecular target: PROP1 (Homo sapiens, UniProt O75360 56-141, R99H)
ALX3 [12] = molecular target: ALX3 (Homo sapiens, UniProt O95076 139-225, L168Q)
HESX1 [13] = molecular target: HESX1 (Homo sapiens, UniProt Q9UBX0 95-180, P111T)
ALX3 [14] = molecular target: ALX3 (Homo sapiens, UniProt O95076 139-225, L168V)
PROP1 [15] = molecular target: PROP1 (Homo sapiens, UniProt O75360 56-141, F88S)
HESX1 [16] = molecular target: HESX1 (Homo sapiens, UniProt Q9UBX0 95-180, F115L)
ALX1 [17] = molecular target: ALX1 (Homo sapiens, UniProt Q15699 118-204)
ALX3 [18] = molecular target: ALX3 (Homo sapiens, UniProt O95076 139-225, N203S)
ALX3 (Homo sapiens, UniProt O95076 139-225, N203S), sequence (O95076 139-225 N203S): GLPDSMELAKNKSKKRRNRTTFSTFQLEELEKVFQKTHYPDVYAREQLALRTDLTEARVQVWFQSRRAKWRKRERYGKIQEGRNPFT

HESX1 (Homo sapiens, UniProt Q9UBX0 95-180, R109Q), sequence (Q9UBX0 95-180 R109Q): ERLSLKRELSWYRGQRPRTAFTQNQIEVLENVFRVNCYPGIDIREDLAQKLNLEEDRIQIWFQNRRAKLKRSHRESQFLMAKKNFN
ALX4, sequence (Q9H161 200-286 Q225E): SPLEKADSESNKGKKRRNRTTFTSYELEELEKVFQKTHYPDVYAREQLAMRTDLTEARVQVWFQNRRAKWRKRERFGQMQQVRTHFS
PROP1 (Homo sapiens, UniProt O75360 56-141, F88S), sequence (O75360 56-141 F88S): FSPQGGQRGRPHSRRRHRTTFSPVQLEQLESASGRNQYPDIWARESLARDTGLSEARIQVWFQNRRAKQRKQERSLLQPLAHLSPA
HESX1 (Homo sapiens, UniProt Q9UBX0 95-180), sequence (Q9UBX0 95-180): as the sequence (Q9UBX0 95-180 R109Q) above, with Q15R counted along it
ALX1 (Homo sapiens, UniProt Q15699 118-204, L144V), sequence (Q15699 118-204 L144V): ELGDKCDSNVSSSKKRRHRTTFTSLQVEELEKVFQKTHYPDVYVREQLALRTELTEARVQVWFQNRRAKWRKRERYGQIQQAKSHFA
SHOX (Homo sapiens, UniProt O15266 103-189), sequence (O15266 103-189): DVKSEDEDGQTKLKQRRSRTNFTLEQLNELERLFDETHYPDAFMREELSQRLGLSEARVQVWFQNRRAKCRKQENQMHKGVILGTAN
ALX3 (Homo sapiens, UniProt O95076 139-225, L168V), sequence (O95076 139-225 L168V): as the sequence (O95076 139-225 N203S) above, with L30V, S65N counted along it
HESX1 (Homo sapiens, UniProt Q9UBX0 95-180, F115L), sequence (Q9UBX0 95-180 F115L): as the sequence (Q9UBX0 95-180 R109Q) above, with Q15R, F21L counted along it
ALX3 (Homo sapiens, UniProt O95076 139-225, L168Q), sequence (O95076 139-225 L168Q): as the sequence (O95076 139-225 N203S) above, with L30Q, S65N counted along it
ALX1 (Homo sapiens, UniProt Q15699 118-204), sequence (Q15699 118-204): as the sequence (Q15699 118-204 L144V) above, with V27L counted along it
PROP1 (Homo sapiens, UniProt O75360 56-141), sequence (O75360 56-141): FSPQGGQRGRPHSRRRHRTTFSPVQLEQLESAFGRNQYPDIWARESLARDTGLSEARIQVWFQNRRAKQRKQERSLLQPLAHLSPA
ALX1 (Homo sapiens, UniProt Q15699 118-204, L144R), sequence (Q15699 118-204 L144R): as the sequence (Q15699 118-204 L144V) above, with V27R counted along it
SHOX (Homo sapiens, UniProt O15266 103-189, R173C), sequence (O15266 103-189 R173C): as the sequence (O15266 103-189) above, with R71C counted along it
PROP1 (Homo sapiens, UniProt O75360 56-141, R99H), sequence (O75360 56-141 R99H): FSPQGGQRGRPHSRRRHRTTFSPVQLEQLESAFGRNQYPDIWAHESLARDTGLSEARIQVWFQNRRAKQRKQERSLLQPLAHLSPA
HESX1 (Homo sapiens, UniProt Q9UBX0 95-180, R165K), sequence (Q9UBX0 95-180 R165K): as the sequence (Q9UBX0 95-180 R109Q) above, with Q15R, R71K counted along it
ALX3 (Homo sapiens, UniProt O95076 139-225, N203Q), sequence (O95076 139-225 N203Q): as the sequence (O95076 139-225 N203S) above, with S65Q counted along it
HESX1 (Homo sapiens, UniProt Q9UBX0 95-180, P111T), sequence (Q9UBX0 95-180 P111T): as the sequence (Q9UBX0 95-180 R109Q) above, with Q15R, P17T counted along it
MSX2, sequence (P35548 130-214 R199I): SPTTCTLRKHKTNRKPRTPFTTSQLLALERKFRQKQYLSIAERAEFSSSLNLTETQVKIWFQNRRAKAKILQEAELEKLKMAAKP
ALX3 (Homo sapiens, UniProt O95076 139-225), sequence (O95076 139-225): as the sequence (O95076 139-225 N203S) above, with S65N counted along it

Sequence | binding signal (HESX1 [1]) | binding signal (SHOX [2]) | binding signal (ALX4) | binding signal (HESX1 [3]) | binding signal (MSX2) | binding signal (ALX1 [4]) | binding signal (ALX3 [5]) | binding signal (SHOX [6]) | binding signal (ALX1 [7]) | binding signal (ALX3 [8]) | binding signal (PROP1 [9]) | binding signal (HESX1 [10]) | binding signal (PROP1 [11]) | binding signal (ALX3 [12]) | binding signal (HESX1 [13]) | binding signal (ALX3 [14]) | binding signal (PROP1 [15]) | binding signal (HESX1 [16]) | binding signal (ALX1 [17]) | binding signal (ALX3 [18])
GTAATTAA | 13.2 upbm affinity estimate (log intensity, higher = more binding, comparable within an allelic series) | 12.8 upbm affinity estimate (log intensity, higher = more binding, comparable within an allelic series) | 14 upbm affinity estimate (log intensity, higher = more binding, comparable within an allelic series) | 13.3 upbm affinity estimate (log intensity, higher = more binding, comparable within an allelic series) | 13.2 upbm affinity estimate (log intensity, higher = more binding, comparable within an allelic series) | 12.2 upbm affinity estimate (log intensity, higher = more binding, comparable within an allelic series) | 8.59 upbm affinity estimate (log intensity, higher = more binding, comparable within an allelic series) | 10.3 upbm affinity estimate (log intensity, higher = more binding, comparable within an allelic series) | 11.8 upbm affinity estimate (log intensity, higher = more binding, comparable within an allelic series) | 12.9 upbm affinity estimate (log intensity, higher = more binding, comparable within an allelic series) | 11.9 upbm affinity estimate (log intensity, higher = more binding, comparable within an allelic series) | 9.89 upbm affinity estimate (log intensity, higher = more binding, comparable within an allelic series) | 11.8 upbm affinity estimate (log intensity, higher = more binding, comparable within an allelic series) | 11.2 upbm affinity estimate (log intensity, higher = more binding, comparable within an allelic series) | 11.8 upbm affinity estimate (log intensity, higher = more binding, comparable within an allelic series) | 10.8 upbm affinity estimate (log intensity, higher = more binding, comparable within an allelic series) | 7.99 upbm affinity estimate (log intensity, higher = more binding, comparable within an allelic series) | 8.12 upbm affinity estimate (log intensity, higher = more binding, comparable within an allelic series) | 12.9 upbm affinity estimate (log intensity, higher = more binding, comparable within an allelic series) | 8.7 upbm affinity estimate (log intensity, higher = more binding, comparable within an allelic series)
ATAATTAC | 12.6 upbm affinity estimate (log intensity, higher = more binding, comparable within an allelic series) | 12 upbm affinity estimate (log intensity, higher = more binding, comparable within an allelic series) | 13.4 upbm affinity estimate (log intensity, higher = more binding, comparable within an allelic series) | 12.6 upbm affinity estimate (log intensity, higher = more binding, comparable within an allelic series) | 13.1 upbm affinity estimate (log intensity, higher = more binding, comparable within an allelic series) | 11.8 upbm affinity estimate (log intensity, higher = more binding, comparable within an allelic series) | 8.56 upbm affinity estimate (log intensity, higher = more binding, comparable within an allelic series) | 9.76 upbm affinity estimate (log intensity, higher = more binding, comparable within an allelic series) | 11.5 upbm affinity estimate (log intensity, higher = more binding, comparable within an allelic series) | 12.5 upbm affinity estimate (log intensity, higher = more binding, comparable within an allelic series) | 11.6 upbm affinity estimate (log intensity, higher = more binding, comparable within an allelic series) | 9.02 upbm affinity estimate (log intensity, higher = more binding, comparable within an allelic series) | 11.4 upbm affinity estimate (log intensity, higher = more binding, comparable within an allelic series) | 10.7 upbm affinity estimate (log intensity, higher = more binding, comparable within an allelic series) | 11.1 upbm affinity estimate (log intensity, higher = more binding, comparable within an allelic series) | 10.3 upbm affinity estimate (log intensity, higher = more binding, comparable within an allelic series) | 7.95 upbm affinity estimate (log intensity, higher = more binding, comparable within an allelic series) | 7.97 upbm affinity estimate (log intensity, higher = more binding, comparable within an allelic series) | 12.5 upbm affinity estimate (log intensity, higher = more binding, comparable within an allelic series) | 8.66 upbm affinity estimate (log intensity, higher = more binding, comparable within an allelic series)
ATAATTAT | 12.8 upbm affinity estimate (log intensity, higher = more binding, comparable within an allelic series) | 12.1 upbm affinity estimate (log intensity, higher = more binding, comparable within an allelic series) | 13.7 upbm affinity estimate (log intensity, higher = more binding, comparable within an allelic series) | 12.8 upbm affinity estimate (log intensity, higher = more binding, comparable within an allelic series) | 12.9 upbm affinity estimate (log intensity, higher = more binding, comparable within an allelic series) | 11.9 upbm affinity estimate (log intensity, higher = more binding, comparable within an allelic series) | 8.72 upbm affinity estimate (log intensity, higher = more binding, comparable within an allelic series) | 9.85 upbm affinity estimate (log intensity, higher = more binding, comparable within an allelic series) | 11.6 upbm affinity estimate (log intensity, higher = more binding, comparable within an allelic series) | 12.7 upbm affinity estimate (log intensity, higher = more binding, comparable within an allelic series) | 11.8 upbm affinity estimate (log intensity, higher = more binding, comparable within an allelic series) | 9.01 upbm affinity estimate (log intensity, higher = more binding, comparable within an allelic series) | 11.5 upbm affinity estimate (log intensity, higher = more binding, comparable within an allelic series) | 10.8 upbm affinity estimate (log intensity, higher = more binding, comparable within an allelic series) | 11.2 upbm affinity estimate (log intensity, higher = more binding, comparable within an allelic series) | 10.4 upbm affinity estimate (log intensity, higher = more binding, comparable within an allelic series) | 8.04 upbm affinity estimate (log intensity, higher = more binding, comparable within an allelic series) | 7.94 upbm affinity estimate (log intensity, higher = more binding, comparable within an allelic series) | 12.5 upbm affinity estimate (log intensity, higher = more binding, comparable within an allelic series) | 8.79 upbm affinity estimate (log intensity, higher = more binding, comparable within an allelic series)
GATAATTA | 13.6 upbm affinity estimate (log intensity, higher = more binding, comparable within an allelic series) | 12.6 upbm affinity estimate (log intensity, higher = more binding, comparable within an allelic series) | 14.1 upbm affinity estimate (log intensity, higher = more binding, comparable within an allelic series) | 13.4 upbm affinity estimate (log intensity, higher = more binding, comparable within an allelic series) | 13.3 upbm affinity estimate (log intensity, higher = more binding, comparable within an allelic series) | 12.3 upbm affinity estimate (log intensity, higher = more binding, comparable within an allelic series) | 8.59 upbm affinity estimate (log intensity, higher = more binding, comparable within an allelic series) | 10.1 upbm affinity estimate (log intensity, higher = more binding, comparable within an allelic series) | 11.8 upbm affinity estimate (log intensity, higher = more binding, comparable within an allelic series) | 12.9 upbm affinity estimate (log intensity, higher = more binding, comparable within an allelic series) | 12 upbm affinity estimate (log intensity, higher = more binding, comparable within an allelic series) | 9.64 upbm affinity estimate (log intensity, higher = more binding, comparable within an allelic series) | 12 upbm affinity estimate (log intensity, higher = more binding, comparable within an allelic series) | 11.2 upbm affinity estimate (log intensity, higher = more binding, comparable within an allelic series) | 11.9 upbm affinity estimate (log intensity, higher = more binding, comparable within an allelic series) | 10.8 upbm affinity estimate (log intensity, higher = more binding, comparable within an allelic series) | 7.94 upbm affinity estimate (log intensity, higher = more binding, comparable within an allelic series) | 8.2 upbm affinity estimate (log intensity, higher = more binding, comparable within an allelic series) | 12.8 upbm affinity estimate (log intensity, higher = more binding, comparable within an allelic series) | 8.72 upbm affinity estimate (log intensity, higher = more binding, comparable within an allelic series)
